# Measurements published in PubChem BioAssay.
# The source made the active and inactive calls.
# Columns and labels:
# [1] = anti-His antibody binders, primary screen, artefact control for SMM control protein annotation, biochemical, small-molecule microarray, 635 nm fluorescence (AID 1128); details: anti-His Alexa647 antibody binding, higher = more signal;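 note: score merges feature fluorescence with signal-to-noise for each printed compound spot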
# [2] = system: Human papillomavirus type 1a E7 protein (residues 1-88); assay: HPV1a E7 small-molecule binders, primary screen, biochemical, small-molecule microarray, residues 1-88, 635 nm (AID 1129); details: small-molecule microarray binding, fluorescence 635 nm; higher = more signal
# [3] = target: Focal adhesion kinase 1 (Homo sapiens) (UniProt Q05397); assay: small-molecule microarray binders of FAK, primary screen, biochemical, 635/667 nm fluorescence, BSA, DTT (AID 1130); details: PTK2 binding, 635 nm fluorescence, higher = more signal;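 note: composite of spot emission at 667 nm and signal to noise over triplicate slides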
# Focal adhesion kinase 1 (Homo sapiens), sequence (Q05397 whole entry, looked up): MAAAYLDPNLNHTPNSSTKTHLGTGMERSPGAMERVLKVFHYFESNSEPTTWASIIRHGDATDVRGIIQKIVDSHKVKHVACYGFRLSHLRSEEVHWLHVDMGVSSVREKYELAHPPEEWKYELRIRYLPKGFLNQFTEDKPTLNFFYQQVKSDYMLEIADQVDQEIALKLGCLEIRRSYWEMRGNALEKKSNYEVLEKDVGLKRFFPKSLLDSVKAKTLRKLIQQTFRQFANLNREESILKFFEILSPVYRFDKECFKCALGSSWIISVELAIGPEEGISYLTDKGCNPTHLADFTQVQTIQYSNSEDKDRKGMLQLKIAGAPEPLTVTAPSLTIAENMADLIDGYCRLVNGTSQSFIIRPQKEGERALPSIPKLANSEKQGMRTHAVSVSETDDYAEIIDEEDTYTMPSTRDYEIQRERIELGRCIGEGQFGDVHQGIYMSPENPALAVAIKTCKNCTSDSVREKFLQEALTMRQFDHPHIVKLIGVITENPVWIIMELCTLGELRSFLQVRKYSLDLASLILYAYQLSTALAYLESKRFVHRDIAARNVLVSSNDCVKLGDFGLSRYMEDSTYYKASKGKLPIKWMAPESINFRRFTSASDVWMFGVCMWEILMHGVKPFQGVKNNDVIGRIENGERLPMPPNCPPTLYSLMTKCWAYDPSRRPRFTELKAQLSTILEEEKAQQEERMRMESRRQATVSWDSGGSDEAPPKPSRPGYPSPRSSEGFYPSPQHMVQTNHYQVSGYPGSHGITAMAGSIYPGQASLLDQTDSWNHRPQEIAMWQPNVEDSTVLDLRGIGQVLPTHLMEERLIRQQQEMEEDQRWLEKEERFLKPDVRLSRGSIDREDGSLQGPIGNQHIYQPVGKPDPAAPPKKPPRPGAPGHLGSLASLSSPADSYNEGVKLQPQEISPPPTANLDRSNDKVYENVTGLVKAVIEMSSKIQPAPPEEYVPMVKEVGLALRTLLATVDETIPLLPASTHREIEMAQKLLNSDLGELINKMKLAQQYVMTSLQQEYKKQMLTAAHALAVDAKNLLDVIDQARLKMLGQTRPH
# [4] = system: Fibrinogen (Alexa647-labelled); assay: fibrinogen binders on compound microarrays, profiling panel, artefact control for SMM control-protein annotation, biochemical, small-molecule microarray, 635/667 nm fluorescence (AID 1131); details: fibrinogen-A647 binding fluorescence, higher = more signal;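 note: z-score merges 667 nm fluorescence with per-spot signal-to-noise over triplicate slides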
# [5] = target: Follistatin (Homo sapiens) (UniProt P19883); assay: follistatin binders on small-molecule microarrays, primary screen, biochemical, small-molecule microarray, 635/667 nm fluorescence (AID 1132); details: FST binding, 635 nm fluorescence, higher = more signal
# Follistatin (Homo sapiens), sequence (P19883 whole entry, looked up): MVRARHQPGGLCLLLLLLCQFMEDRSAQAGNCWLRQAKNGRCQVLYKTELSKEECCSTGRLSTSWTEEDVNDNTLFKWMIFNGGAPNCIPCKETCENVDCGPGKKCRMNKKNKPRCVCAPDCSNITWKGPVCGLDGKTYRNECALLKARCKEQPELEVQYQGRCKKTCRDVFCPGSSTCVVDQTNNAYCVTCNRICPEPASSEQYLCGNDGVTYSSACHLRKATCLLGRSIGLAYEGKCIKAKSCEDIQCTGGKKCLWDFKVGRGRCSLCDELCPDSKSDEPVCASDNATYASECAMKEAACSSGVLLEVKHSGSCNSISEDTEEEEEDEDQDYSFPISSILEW
# [6] = target: Fibroblast growth factor 2 (Homo sapiens) (UniProt P09038); assay: FGF2 binders on small-molecule microarrays, primary screen, biochemical, small-molecule microarray, 635/667 nm fluorescence (AID 1133); details: small-molecule microarray binding, FGF2, fluorescence 635/667; higher = more signal
# Fibroblast growth factor 2 (Homo sapiens), sequence (P09038 whole entry, looked up): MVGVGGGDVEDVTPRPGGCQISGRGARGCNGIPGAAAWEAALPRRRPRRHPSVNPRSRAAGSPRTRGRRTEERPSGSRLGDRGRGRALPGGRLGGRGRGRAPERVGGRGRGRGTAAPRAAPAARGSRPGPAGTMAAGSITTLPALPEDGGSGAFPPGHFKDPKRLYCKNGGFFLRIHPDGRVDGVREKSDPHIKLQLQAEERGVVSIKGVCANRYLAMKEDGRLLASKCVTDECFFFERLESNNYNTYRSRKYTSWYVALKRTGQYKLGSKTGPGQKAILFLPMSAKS
# [7] = mitochondrial membrane potential change in A549 cells, profiling panel, cell-based, JC-1 fluorescence, basal, 24 h, 100 nL (AID 1138); details: higher = more signal;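 note: A549 lung adenocarcinoma cells under basal conditions with no added stimulus; test concentration not given here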
# Lefty1 = Lefty1 binders on small-molecule microarrays, primary screen, biochemical, small-molecule microarray, 635/667 nm fluorescence (AID 1139); details: small-molecule microarray binding, fluorescence 635/667; higher = more signal
# [8] = system: wheat germ agglutinin (Triticum aestivum), Alexa647-labelled; assay: wheat germ agglutinin binders on compound microarrays, profiling panel, artefact control for SMM control-protein annotation, biochemical, small-molecule microarray, 635/667 nm fluorescence (AID 1140); details: WGA-A647 binding, 635 nm fluorescence, higher = more signal;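 note: score merges 667 nm feature emission with signal to noise over triplicate slides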
# [9] = target: Luciferin 4-monooxygenase (Photinus pyralis) (UniProt P08659); assay: firefly luciferase enzyme inhibitors, primary screen, biochemical, luminescence, purified enzyme, 2006 set (AID 1141); details: SteadyGlo luminescence, 30 min, higher = more signal, called active from +8 up or from −8 down;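 note: cell-free assay with purified firefly luciferase at 100 ng per well in PBS; test concentration not given here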
# Luciferin 4-monooxygenase (Photinus pyralis), sequence (P08659 whole entry, looked up): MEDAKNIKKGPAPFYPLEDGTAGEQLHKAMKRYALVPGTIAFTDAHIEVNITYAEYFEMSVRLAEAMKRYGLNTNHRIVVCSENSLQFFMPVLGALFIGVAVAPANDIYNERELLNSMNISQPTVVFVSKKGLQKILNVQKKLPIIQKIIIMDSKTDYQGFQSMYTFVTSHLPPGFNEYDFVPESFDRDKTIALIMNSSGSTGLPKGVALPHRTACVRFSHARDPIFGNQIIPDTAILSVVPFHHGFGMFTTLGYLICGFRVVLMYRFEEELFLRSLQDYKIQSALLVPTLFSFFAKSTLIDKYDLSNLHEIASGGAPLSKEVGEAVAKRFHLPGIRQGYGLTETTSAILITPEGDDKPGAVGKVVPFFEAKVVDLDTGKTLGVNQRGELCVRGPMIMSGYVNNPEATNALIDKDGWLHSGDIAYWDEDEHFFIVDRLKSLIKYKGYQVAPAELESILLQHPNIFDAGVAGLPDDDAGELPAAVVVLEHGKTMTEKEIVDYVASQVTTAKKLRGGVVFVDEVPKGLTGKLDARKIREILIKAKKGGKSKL
SMILES,composite z-score [1],composite z-score [2],composite z-score [3],composite z-score [4],composite z-score [5],composite z-score [6],z-score [7],composite z-score (Lefty1),composite z-score [8],z-score [9]
C=C[C@H](C)[C@H](OC(=O)Nc1ccc(OC)cc1)c1ccc(OCCO)cc1,-0.489,-0.653,0.0457,-0.909,-0.617,-0.0943,0.927,-0.431,-0.647,-6.74 (inactive)
Cc1ccc(F)cc1S(=O)(=O)N[C@@H]1CCN(Cc2cccc3[nH]ccc23)C1,0.134,0.179,-0.271,-0.383,1.26,0.932,0.443,0.69,-0.227,-0.0287 (inactive)
CC(C)C[C@@H]1NC(=O)[C@@]23C(=O)N[C@@H](Cc4ccccc4)C2[C@H](C)[C@@]2(C)O[C@H]2C3/C=C/C/C=C\CNC(=O)[C@@H](C)NC1=O (stereo not given in full),-0.471,-0.522,-0.647,-0.67,0.418,0.901,0.0204,0.709,0.808,0.757 (inactive)
O=C(NCCN1CCOCC1)[C@@H]1c2ccccc2C(=O)N(Cc2ccccc2)[C@H]1c1ccc(CO)cc1,-0.87,-0.611,-0.668,0.143,0.321,-0.447,0.829,-0.665,-0.3,1.36 (inactive)
COC(=O)C(CC#Cc1ccc2c(c1)[C@]1(C(=O)N2)[C@H](c2ccc(O)cc2)N2[C@H](c3ccccc3)[C@H](c3ccccc3)OC(=O)[C@H]2[C@@H]1C(=O)N1CCCCCCC1)C(=O)OC,0.792,1.23,1.47,0.945,1.43,1.4,1.21,0.966,1.35,-1.99 (inactive)
O=C1C2C=CC(C(O)c3cc(C(F)(F)F)cc(C(F)(F)F)c3)N(Nc3ccccc3F)C2C(=O)N1c1ccccc1 (stereo not given),-0.102,1.21,0.76,0.847,0.21,-0.215,-1.58,-0.173,0.416,0.668 (inactive)
CC(=O)NCCCC[C@@H]1NC(=O)[C@H]2C[C@@H](C(=O)NCCCCCNC(=O)CS)[C@@H](c3cccc(OCCO)c3)N2C1=O,2.85,0.616,0.598,0.108,1.33,1.6,0.0396,0.157,0.29,-1.36 (inactive)
COc1cc(NN2C(C(O)C3CCCCC3)C=CC3C(=O)N(C)C(=O)C32)cc(OC)c1OC (stereo not given),0.901,1.23,1.97,1,0.954,-0.0452,1.75,-0.608,1.16,-0.527 (inactive)
C=C(CCCC)C(=O)CC[C@H](OC(=O)c1ccccc1-c1ccccc1C(=O)O)c1ccccc1OCCO,1.51,0.341,-0.218,0.412,0.419,0.448,0.58,0.311,-0.107,-1.82 (inactive)
COCCOC(=O)N1C(=O)[C@@]2(c3ccccc31)[C@H](c1ccc(OCCO)cc1)N1[C@H](c3ccccc3)[C@H](c3ccccc3)OC(=O)[C@H]1[C@@H]2C(=O)N1CCCCCCC1,3.91,1.37,4.76,0.995,1.55,1.99,-1.75,1.92,1.76,-0.659 (inactive)
COCCOC(=O)N1C(=O)[C@@]2(c3cc(C#CC4=CCCCC4)ccc31)[C@H](C(=O)N1CCCCCCC1)[C@H]1C(=O)O[C@H](c3ccccc3)[C@H](c3ccccc3)N1[C@@H]2c1ccc(OCCO)cc1,0.119,1.13,0.605,0.806,1.23,0.426,-1.22,0.79,0.956,-0.866 (inactive)
CC(C)C[C@@H]1NC(=O)[C@@H]2C[C@H](C(=O)NCCCCCC[N+](C)(C)C)[C@H](c3cccc(OCCO)c3)N2C1=O,-0.759,-0.0265,-0.219,0.0163,0.349,1.17,-0.547,0.34,-0.285,0.184 (inactive)
O=C1C[C@@](C(=O)NCC(F)(F)F)(c2ccc([N+](=O)[O-])cc2)[C@@H](c2ccc(CO)cc2)N1CC12CC3CC(CC(C3)C1)C2,0.544,1.2,0.0423,0.348,1.5,1.78,-0.598,0.634,0.732,0.28 (inactive)
CN(C)C(=O)[C@@]1(CCC(=O)OC(C)(C)C)N=C(c2ccc(OCCCO)cc2)O[C@H]1c1ccccc1CN=[N+]=[N-],2.38,1.17,0.821,1.01,1.29,0.512,0.123,-0.597,1.05,-0.659 (inactive)
COc1ccc(NC(=O)O[C@H]2[C@@H]3OC(=O)[C@H](Cc4cccc(Br)c4)C/C=C/C[C@@H](Cc4cccc(Br)c4)C(=O)O[C@H]3[C@@H](OC)O[C@@H]2CO)cc1,0.66,0.632,1.73,0.145,0.358,0.293,1.69,1.16,0.464,-1.29 (inactive)
COCCOC(=O)N1C(=O)[C@@]2(c3cc(C#CCCO)ccc31)[C@H](c1ccccc1OCCO)N1[C@H](c3ccccc3)[C@H](c3ccccc3)OC(=O)[C@H]1[C@@H]2C(=O)N1CCCCCCC1,1.35,1.17,0.624,0.857,1.39,1.58,-0.383,1.65,1.14,-0.0558 (inactive)
CC(C)C[C@@H]1NC(=O)[C@H]2C[C@@H](C(=O)NCCCCCN)[C@@H](c3cccc(OCCO)c3)N2C1=O,1.22,0.334,-0.0639,0.133,-0.214,0.181,0.34,-0.813,0.817,-1.07 (inactive)
CN1C(=O)C2C(C1=O)C1C=C(CCCO)C2C(C2CC2)N1Cc1cc2c(cc1Br)OCO2 (stereo not given),2.92,0.788,0.481,0.919,0.4,0.0867,-0.401,0.317,0.555,-0.0255 (inactive)
COC(=O)[C@@]1(Cc2ccc(OC)cc2)[C@H]2c3cc(C(=O)N4CCCC4)n(Cc4ccc(OC(F)(F)F)cc4)c3C[C@H]2CN1C(=O)c1ccccc1,1.36,-0.376,-0.438,1,0.451,-0.702,0.691,-0.683,1.09,2.03 (inactive)
COCCOC(=O)N1C(=O)[C@@]2(c3cc(C#CCNC(N)=O)ccc31)[C@H](c1ccc(OCCO)cc1)N1[C@H](c3ccccc3)[C@H](c3ccccc3)OC(=O)[C@H]1[C@@H]2C(N)=O,1.11,1.14,0.31,0.663,0.926,0.258,-0.405,0.43,0.673,-1.83 (inactive)
C=C(CCCC)/C(=C/C[C@H](OC(C)=O)c1ccc(OCCO)cc1)c1cc(C(=O)OC)ccc1OC,0.124,1.04,0.667,0.046,0.935,0.103,1.78,0.929,0.775,-1.69 (inactive)
